Records with an inconclusive call do not appear. Calls of active or inactive are those of the source. The call rests on the fitted dose curve; in most records, active means well fitted inhibition curve with a large enough effect; inconclusive means small, poorly fitted or top-dose-only effect, or effect the other way; inactive means no such curve, though single readings can be large or run the other way.
test: Confirmatory Assay for General miRNAs Modulators and/or Inhibitors/Activators of miR-21; details: HeLa miR-21 FLuc reporter, luminescence, 48 h; series mostly up to 38.3 µM
Excerpt: MLSCN Grant: 1 R21 NS059478-01 Assay Provider: Qihong Huang, The Wistar Institute NCGC Assay Overview: MicroRNAs (miRNAs) are endogenously encoded small (~20-25 nucleotides), nonprotein-coding RNAs that are involved in post-transcriptional repression of target messenger RNAs (mRNAs) (Le and Hannon, 2004). Estimated to be involved in the regulation of 30% of all protein-coding mRNAs (Filipowicz et al., 2008), miRNAs play a significant role in many biological processes including cellular differentiation and tissue development (Ghildiyal and Zamore, 2009).
NCGC Assay Protocol Summary: Reagents: HeLa cells stably expressing firefly luciferase (FLuc) under the control of a CMV promoter (upstream) and a miR-21 binding sequence directly downstream of the gene. These cells endogenously express miR-21. Control compounds used were compound C3 (provided by collaborator), N6-phenyladenosine (MP Biomedicals, 0215379625), and DMSO. Assay Summary: 6uL of HeLa miR-21-FLuc cells in assay buffer (DMEM, Invitrogen #21063-029; 10% FBS, HyClone #SH30071.03) were dispensed at 2000cells/well (3.3 x 10^5 cells/mL) into Greiner solid-white TC-treated 1536-well plates using a Multidrop Combi (Thermo Fisher Scientific). Plates were incubated for one hour at 37 degree Celsius, 95% humidity, 5% CO2. These assay plates were then treated with 23nL of compound or DMSO using a Kalypsys pin tool, which allows for delivery of a 24-point titration of each compound to the assay plate, with a final compound concentration ranging from approximately 40uM to 5pM. Assay plates were then incubated for 48 hours. After incubation, plates were allowed to come to RT for one hour prior to delivery of 3uL of 3X luciferase detection reagent. After a 15 minute incubation to allow for cell lysis, luciferase activity was measured using a ViewLux CCD imager (PerkinElmer), with an average exposure time of 2-12 seconds. Keywords: NIH Roadmap, MLPCN, MLSMR, qHTS, miR-21, microRNA, firefly luciferase, FLuc.

Potency, active:
Clc1ccc(-n2ncc3c(NCc4ccccn4)ncnc32)cc1 4.49 µM, Cc1c(-c2nnc(SCC(=O)Nc3ccccc3F)o2)nnn1-c1ccc(F)cc1 3.56 µM, COc1ccc(OCC(=O)Nc2ccc(-c3nc4cc(Cl)ccc4o3)cc2)cc1 0.503 µM, CC(C)(C)C1CCc2nc(NC(=O)Cc3cn4ccsc4n3)sc2C1 (stereo not given) 11.3 µM, CC(C)C(=O)Nc1nc2c(s1)CC(C(C)(C)C)CC2 (stereo not given) 2.83 µM, COc1ccc(NC(=O)c2ncn(-c3ccccc3)n2)cc1Cl 12.6 µM, CCc1ccc(-n2nnc(-c3nc(-c4cccs4)no3)c2N)cc1 3.18 µM, COc1ccc(NC(=O)CSc2nnc(-c3cccs3)o2)cc1 10 µM, CN(C(=O)CSc1nnc(-c2ccccc2F)o1)C1CCCCC1 14.2 µM, COc1ccc(-c2csc(NC(=O)COC(=O)c3ccc(Br)o3)n2)cc1 2.83 µM, CC(C)COc1ccc(C(=O)Nc2cc(-c3ccccc3)no2)cc1 3.56 µM, Cc1ccc(CNc2nc(-c3ccco3)nn2S(C)(=O)=O)cc1 4 µM, Cc1ccc(Nc2ncnc(N)n2)cc1C 11.3 µM, COc1ccc(NC(=O)CSc2nc(SC)ns2)c(OC)c1 4 µM, CN(C)c1ccc(CNc2nc(-c3ccco3)nn2S(C)(=O)=O)cc1 6.34 µM, CS(=O)(=O)n1nc(-c2ccc(Cl)cc2)nc1SCc1ccccc1 5.04 µM, N#Cc1cc2cc3c(cc2nc1SCC(=O)N1CCOCC1)OCO3 1.13 µM, Cn1c(=O)[nH]c2cc(-c3noc(-c4ccc(F)cc4)n3)ccc21 10 µM, O=C(CSc1nnc(-c2ccccn2)o1)Nc1cccc(Cl)c1 2.52 µM, COc1ccc(NCc2cccn2-c2nnc(N3CCC(C)CC3)s2)c(OC)c1 3.56 µM, COc1ccc(-c2nc(SCc3ccccc3)n(S(C)(=O)=O)n2)cc1 10 µM, Cc1ccccc1Nc1nc(N)nc(CN(C)c2ccccc2)n1 11.3 µM, COc1cc(-c2nc3cnccn3c2Nc2ccc(C(C)C)cc2)ccc1O 2.83 µM, O=C(CSc1nnc(-c2ccc(C(F)(F)F)cn2)o1)Nc1cccc(Cl)c1 2.25 µM, COc1cccc(NC(=O)CSc2nnc(-c3cccs3)o2)c1 6.34 µM, O=C(CSc1nnc(-c2ccc(Cl)cc2)o1)Nc1ccc(F)cc1 1.79 µM, O=C(CSc1nnc(-c2ccc(O)cc2)o1)Nc1ccccc1Br 1.79 µM, CCc1cccc(-n2nnc(-c3nsc(NC(=O)c4cccs4)n3)c2C)c1 10 µM, COc1ccc(OCC(=O)Nc2ccc(-c3nc4cc(C)c(C)cc4o3)cc2)cc1 0.4 µM, O=S(=O)(c1ccc(F)cc1)n1ccc(-c2cnc(-c3ccccc3)s2)n1 5.65 µM, Cc1c(-c2nsc(NC(=O)c3cccs3)n2)nnn1-c1ccc(F)cc1 0.565 µM

Potency, inactive:
CC1=C(c2ccc(C)c(C)c2)S(=O)(=O)N=C1N1CCC(C(=O)NCCc2ccc(Cl)cc2)CC1, Cc1ccc(NC(=O)Cn2nnc(-c3nc(-c4ccc(Cl)cc4)no3)c2N)cc1C, Cc1cccc(OCc2nnc(SCC(=O)Nc3ccc(N4CCOCC4)cc3)o2)c1, COc1ccccc1NC(=O)C/C(C)=N/NC(=O)c1ccccn1, O=C(CSc1nnc(-c2ccncc2)o1)Nc1nncs1, O=C(Nc1nnc(S(=O)(=O)N2CCCC2)s1)c1ccc(F)cc1, Nc1c(C(=O)Nc2ccccc2Br)sc2nc(-c3cccs3)ccc12, Cc1cc(C)cc(NC(=O)CSc2nnc(CNC(=O)c3ccco3)o2)c1, COc1ccc(-n2nnc(-c3nc(-c4cccs4)no3)c2N)cc1OC
